# Many of the other results were omitted from the sample, so hits are more common in it than they were.
# Sa growth inh: inhibitors of Staphylococcus aureus growth at 42 °C; relative growth, % (no concentration beside the values); S. aureus RN4220 growth, OD600, 20 h; stronger effect = lower value; 0.53% of 170,000 active;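 active = relative growth at most 50% at the other temperature and 20+ points below 30 °C, or under 10% at both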
# Sa helicase inh: blocks Staphylococcus aureus DNA helicase | purified S. aureus helicase, fluorescence unwinding assay | 0.05% of 120,000 active | inhibition, % (concentration not given with the values) | AID 485395; in the data active = inhibition above about 25%, passing the limit was not always enough;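 also: 0% = mean of negative control wells and 100% = mean of positive control wells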
# An asterisk follows results filed as active; . = no result shown; ! = repeats disagree.
SMILES,Sa growth inh,Sa helicase inh
C=CCN(CC=C)Cn1[nH]c(-c2cccs2)nc1=S,38*,-3
CCN1CCCC1CNC(=O)Nc1ccc(Cl)c(Cl)c1 (stereo not drawn),0.6*,10
COC(=O)c1cscc1OC(=O)c1ccc(C(F)(F)F)cc1,21*,.
Cn1nnnc1SCCC(=O)Nc1ccccc1,92,2
CCNC(=O)Nc1nc2ccccc2s1,115,-15
CCCCCN1C(C(=O)c2ccccc2)=C(NC(C)=O)c2ccccc2S1(=O)=O,112,.
C[n+]1ccc(/C=C/c2ccc(N3CCCC3)o2)cc1,98,57*
Clc1ccc(-c2cnc3nonc3n2)cc1,0.0*,15
COc1ccc(/C=C(\C#N)c2ccc(C)cc2)cc1,44*,.
COc1ccc(OC)c(NC(=O)c2nc(S(=O)(=O)Cc3ccc(F)cc3)ncc2Cl)c1,-1.1*,.
CC(C)(C)c1ccc(Cn2c(N)nc3ccccc32)cc1,6.3*,10
N[C@@H](C(=O)N[C@@H]1C(=O)N2C(C(=O)O)=C(CSc3cn[nH]n3)CS[C@H]12)c1ccc(O)cc1 (tested in a mixture with another compound),27*,.
COc1ccc(-c2nc3c(=O)n(C)c(=O)nc-3n(C)n2)cc1OC,53,-1
O=C(Oc1ccc(-c2nnco2)cc1)c1ccccc1OC(F)F,84,16
O=C(O)c1nccnc1C(=O)N1CCN(C(c2ccccc2)c2ccccc2)CC1,108,-4
O=c1[nH]c(=O)c2nc3cc(C(F)(F)F)ccc3nc2[nH]1,2.5*,-98
O=C(COC(=O)c1ccc(S(=O)(=O)Nc2ccccc2)cc1)Nc1nnc(-c2ccccc2)o1,89,14
Cc1nn(C)c(C)c1Sc1ccc(Br)cc1,88,-16
Cc1oc2c(c1C(=O)O)C(=O)c1ccccc1C2=O,11,2
CC(C)CC(NC(=O)C1CCCCC1)C(=O)Nc1ccccc1F (stereo not drawn),95,8
N=C1S/C(=C/c2ccccc2)C(=O)N1c1nonc1N,91,12
Cc1ccc(Nc2nc(CN(C)CCCc3[nH]nc(N)c3C#N)cs2)cc1,-1.1*,-11
Cc1cc(Cl)cc(C)c1OCCn1ccnc1,19,0
O=C(/C=C\c1ccco1)Oc1cccc2cccnc12,1.6*,17
CCn1cc(C(=O)O)c(=O)c2cc(F)c(N3CCN(C)CC3)cc21,-0.9*,-28
SMILES,Sa growth inh,Sa helicase inh
O=c1cc(-c2ccccc2)c2ccc(O)c(O)c2o1,.,58*
N#C/C(=C\c1ccc(C(F)(F)F)cc1)c1cccs1,99,.
CC(C)NC(=O)c1c2c(nn1C)-c1ccccc1SC2,106,-22
O=C(CSc1ccccc1Cl)N1CCCC1,99,-20
Cc1[nH]c2ccc(C(=O)NCC3CCCO3)cc2c1C (stereo not drawn),103,29*
CCc1[nH]c(=S)c(C#N)c(-c2ccccc2)c1C(=O)OC,122,2
CCSc1ncc(Cl)c(C(=O)N(Cc2ccccc2)Cc2ccco2)n1,95,.
CC[n+]1ccc(C)c2ccccc21,99,2
CN1CCN(c2c(F)cc3c(=O)c(C(=O)O)cn4c3c2SCC4)CC1,-0.4*,.
Cc1cc(C(C#N)c2nc3ccccc3o2)nc(N2CCN(C(c3ccccc3)c3ccccc3)CC2)n1 (stereo not drawn),84,-25
CCOc1ccc(-c2cc(CCCC(=O)Nc3cc(Cl)ccc3O)no2)cc1,89,12
Cc1ccccc1Nc1cc(C)c(C#N)c2nc3ccccc3n12,1.2*,10
CC1(C)[C@H](C(=O)O)N2C(=O)C[C@H]2S1(=O)=O,87,.
N#Cc1ccc(COC(=O)CCSc2ccccc2)cc1,113,-8
CCOC(=O)CCC(=O)O[C@H]1[C@H](O[C@@H]2[C@@H](C)[C@H](O[C@H]3C[C@@](C)(OC)[C@@H](O)[C@H](C)O3)[C@@H](C)C(=O)O[C@H](CC)[C@@](C)(O)[C@H](O)[C@@H](C)C(=O)[C@H](C)C[C@@]2(C)O)O[C@H](C)C[C@@H]1N(C)C,-0.8*,.
C/C(=N\NC(=O)c1ccc(Cl)cc1Cl)c1ccc(C)o1,107,10
CC(C)CN(CC(C)C)S(=O)(=O)c1ccc(C(=O)Nc2nnc(-c3ccccn3)o2)cc1,83,4
O=C1/C(=C/c2ccncc2)CCC/C1=C\c1ccncc1,-0.2*,38
CN1c2ccccc2N(C)C1c1ccc(O)cc1,-1.2*,2
CCCCNc1nc2c(S(=O)(=O)c3ccccc3)nnn2c2ccsc12,99,13
C/C(=N\N)c1ccc2[nH]c3c(c2c1)CCC/C3=N\N,92,3
CCCN1C(C(=O)c2ccccc2)=C(OC(=O)c2ccc(C)cc2)c2ccccc2S1(=O)=O,97,.
O=C(c1ccc(CNS(=O)(=O)c2ccc(Br)cc2)cc1)N1CCc2ccccc21,87,10
CCn1c(O)c(N=NC(N)=S)c2ccccc21,64,9
CO/N=C(/C(=O)NC1C(=O)N2C(C(=O)OC(C)OC(C)=O)=C(COC(N)=O)CSC12)c1ccco1 (stereo not drawn),26,.
SMILES,Sa growth inh,Sa helicase inh
CCOC(=O)c1nnc(-c2ccc3c(c2)OCO3)o1,85,-30
O=C(O)c1ccccc1S(=O)(=O)Nc1cccnc1,119,.
COC(=O)c1sc(N2CCCC2)c(C#N)c1-c1cccs1,103,.
COc1ccc(/C=C(\C#N)c2ccc(OC)cc2)cc1,133,.
Cc1cccc(C(=O)N[C@@H]2C(=O)Nc3c(c(C)nn3C)[C@H]2c2ccccc2)c1,90,-18
CNC(=O)COC(=O)c1cc(C)n(-c2ccc(F)cc2)c1C,89,6
O=S(=O)(NC1(C(F)(F)F)Oc2ccccc2O1)c1ccccc1,51,-14
COc1ccccc1N1CCN(C(=O)c2ccc[nH]c2=S)CC1,100,4
CN1C(=O)c2ccccc2N(C)C1c1ccc(F)cc1 (stereo not drawn),116,10
CCOc1ccccc1N1CCN(C(=O)C2CCN(Cc3ccc(OC)cc3)CC2)CC1,114,14
O=c1c2c(nc3c(-c4ccccc4)c[nH]n13)CCC2,0.1*,18
CC[n+]1c(C)sc2ccccc21,46,16
CCCn1c(NC(=O)C2CCCC2)nc2ccccc21,-0.9*,-4
O=C1NC(=O)c2ccc3c4c(ccc1c24)C(=O)N(c1ccccc1)C3=O,5.5*,24
CS(=O)(=O)c1ncc(Cl)c(C(=O)N2CCN(C(c3ccccc3)c3ccccc3)CC2)n1,4.2*,-15
COc1ccc(Nc2cc(C)c(C#N)c3nc4ccccc4n23)cc1,93,8
COc1ccc(-c2cc(=NC(CC(C)C)C(=O)O)c3cc(C)ccc3o2)cc1 (stereo not drawn),92,7
COc1ccc2oc(C(=O)OCc3cccc(S(=O)(=O)N4CCOCC4)c3)c(C)c2c1,111,7
Oc1ccc2ccccc2c1C=NC1CC1,94,6
Cc1nn(CO)c(C)c1Sc1ccc(Br)cc1,18*,5
CCn1cc(CN(C)C(=S)Nc2sc3c(c2C(=O)OC)CCC(C)C3)c(C)n1 (stereo not drawn),95,28
Cc1ccc(-n2c(C)csc2=NC(=O)c2ccccc2)cc1,.,-18
CC(=O)Nc1nc(CN2CCN(Cc3nc4ccccc4s3)CC2)cs1,141,-8

# Screening data as filed in PubChem BioAssay.
